Rows were chosen to be rich in hits. Some 9.1% of all compounds tested hit in one or more screens of this group.
M1 ag = M1 muscarinic receptor agonists, primary screen, CHO-M1 cells, Fluo-4 calcium, agonist mode; Muscarinic acetylcholine receptor M1; Fluo-4 calcium fluorescence; stronger effect = higher value; B-score at 10 µM; 64,000 tested, 3% active;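 active = fluorescence rise, raw or as B-score row- and column-corrected plate score, outside the 99.7% band of its plate's samples, either direction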
M1 antag = antagonists of rat M1 muscarinic receptor. Muscarinic acetylcholine receptor M1 (Rattus norvegicus), P08482. CHO-M1 cells, Fluo-4 calcium, ACh EC80 antagonist mode; stronger effect = lower value. B-score at 10 µM. 64,000 tested, 3.4% active. AID 628, 2007;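 active = calcium fluorescence response, raw or row-and-column corrected B-score, differing from the plate sample mean either way at a set confidence level, mostly lower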
Target sequence (P08482 whole entry, looked up): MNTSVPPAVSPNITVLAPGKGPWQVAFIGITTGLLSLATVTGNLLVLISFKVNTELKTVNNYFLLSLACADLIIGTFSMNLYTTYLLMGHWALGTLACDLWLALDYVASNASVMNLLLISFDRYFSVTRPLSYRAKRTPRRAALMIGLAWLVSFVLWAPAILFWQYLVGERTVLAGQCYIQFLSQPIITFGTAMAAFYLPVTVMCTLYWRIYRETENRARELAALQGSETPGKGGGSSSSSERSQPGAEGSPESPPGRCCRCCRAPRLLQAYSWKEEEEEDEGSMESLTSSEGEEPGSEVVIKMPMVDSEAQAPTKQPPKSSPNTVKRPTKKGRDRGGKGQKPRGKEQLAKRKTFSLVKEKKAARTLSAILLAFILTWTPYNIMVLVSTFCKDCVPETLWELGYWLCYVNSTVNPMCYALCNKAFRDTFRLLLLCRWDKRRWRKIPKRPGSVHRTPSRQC
mHtt clearance = clearance of mutant huntingtin inclusions, primary screen, imaging, HeLa Exon1htt(103Q)mCFP, confocal imaging | aggregate imaging; zero = plate's median compound well | inhibition, % at 1.5 µM | 47,000 tested, 0.42% active | AID 853, 2007;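 active = inhibition of aggregate fluorescence above about 70%, also judged a hit by eye on the cell image, limit read from the data, passing the limit was not always enough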;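 note: cells exposed to compound for three days before fixation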
D1 mod = D1 CRE-luciferase signal change, two-sided – cell-based, HEK293 D1, dopamine EC30, D1 allosteric modulator project, primary screen. D(1A) dopamine receptor (Homo sapiens), P21728. dopamine EC30 potentiation; actives deviate in either direction. B-score at 10 µM. 58,000 tested, 5.9% active. AID 641, 2007;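 active = luminescence count or its row- and column-corrected plate score outside the 99.7% band of the plate's sample wells, on either side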
D1 PAM confirm = D1 receptor positive allosteric modulators, retest, confirmation, cell-based, HEK293 D1, CRE-luciferase, duplicate; shares compounds with D1 mod; dopamine EC30 potentiation; stronger effect = higher value; luminescence at 10 µM; 2,200 tested, 88% active;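 active = luminescence in either of two replicates above the same-plate mean plus 3 SD of the low-dose dopamine control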
D1 no dopamine = D1 receptor agonism without dopamine, confirmation, mechanism study for D1 allosteric modulator project, cell-based, HEK293 D1, CRE-luciferase, secondary assay 1; luminescence at 10 µM; 1,900 tested, 0.8% active; luminescence, no dopamine; stronger effect = higher value; shares compounds with D1 mod; in the data active = luminescence above about 3900
Isoprot counter = counter-screen for D1 modulators: isoproterenol response in HEK293 cells; shares compounds with D1 mod; AID 647; luminescence at 10 µM; 2,200 tested, 63% active; HEK293 D1 CRE-luciferase, isoproterenol EC30 counter-screen; stronger effect = higher value;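 active = luminescence in either replicate above plate mean of wells with a partly effective reference agonist dose plus 3 SD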;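 note: isoproterenol raises cAMP through native beta-adrenoceptor Gs so signal bypasses D1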
Numbers stand for hits.

CC(C)(C)C1CCc2onc(C(=O)NC3CCCC3)c2C1 (configuration not stated) was read as M1 ag inactive, M1 antag inactive and D1 mod inactive.
O=C1c2ccccc2C(Nc2ccc3c(c2)OCO3)N1Cc1ccc2c(c1)OCO2 (configuration not stated) was read as M1 ag inactive, M1 antag inactive, mHtt clearance inactive, D1 mod 4.1, D1 PAM confirm 9888, D1 no dopamine inactive and Isoprot counter 3704.
CCC(C(=O)NC1CCCC1)N(Cc1cccs1)C(=O)Cn1nnc(-c2ccc(OC)c(OC)c2)n1 (configuration not stated) was read as mHtt clearance inactive.
Cc1ccccc1NC(=S)NC(NC(=O)c1ccccc1C)C(Cl)(Cl)Cl (configuration not stated) was read as mHtt clearance inactive.
CCN(CC)c1ccc2cc(-c3nnc(-c4ccccc4)o3)c(=O)oc2c1 was read as mHtt clearance inactive.
COc1ccc(CCNC(=O)c2cc3ccccn3n2)c(OC)c1OC was read as M1 ag inactive, M1 antag inactive and D1 mod inactive.
Screening COc1cc(C(=O)N2CCN(c3cccc(C)c3C)CC2)cc(OC)c1OC returned M1 ag inactive, M1 antag inactive, mHtt clearance inactive and D1 mod inactive.
For COc1ccc(C2=CC(c3ccc(F)cc3)n3nnnc3N2)cc1 (configuration not stated) the results were M1 ag inactive and M1 antag inactive.
Screening CCCC(C)c1nnc(NC(=O)c2cc(C(=O)OC)cc([N+](=O)[O-])c2)s1 (configuration not stated) returned mHtt clearance inactive.
Screening CCC(=O)Nc1cc(C)c(NC(=O)c2ccccc2OC)cn1 returned M1 ag inactive, M1 antag inactive, mHtt clearance inactive and D1 mod inactive.
COc1ccc(C(=O)CSc2cc(C)nc3nc(C)nn23)cc1OC was read as M1 ag inactive, M1 antag inactive, D1 mod 5.1, D1 PAM confirm 9832 and Isoprot counter 3320.
Screening Nc1nc2n(n1)C(c1cccc(Cl)c1)CC(c1ccc(F)cc1)N2 (configuration not stated) returned M1 ag inactive, M1 antag inactive, mHtt clearance inactive, D1 mod 13, D1 PAM confirm 13312 and Isoprot counter 2912.
CCOc1ccc(-c2noc(-c3cccnc3)n2)cc1OC was read as M1 ag inactive, M1 antag inactive, mHtt clearance inactive, D1 mod 4.3, D1 PAM confirm 10956, D1 no dopamine inactive and Isoprot counter inactive.
For O=S(=O)(Nc1ccc(-c2nc3cccnc3s2)cc1)c1cccs1 the results were M1 ag inactive, M1 antag inactive, D1 mod 8.5, D1 PAM confirm 19148, D1 no dopamine inactive and Isoprot counter 3344.
CC1CCc2nc(NCCO)nc(C(F)(F)F)c2C1 (configuration not stated) was read as M1 ag inactive, M1 antag inactive, mHtt clearance inactive, D1 mod 7.5, D1 PAM confirm 13160, D1 no dopamine inactive and Isoprot counter 3040.
Screening COc1nc(-c2ccc(Cl)cc2)ccc1-c1noc(-c2ccco2)n1 returned M1 ag inactive, M1 antag inactive, mHtt clearance inactive and D1 mod inactive.
`CCOc1ccc(-c2nnn(CC(=O)c3ccc4c(c3)OCCO4)n2)cc1OCC` gave M1 ag inactive, M1 antag inactive, D1 mod 9.3, D1 PAM confirm 18056, D1 no dopamine inactive and Isoprot counter 4056.
Screening CN(Cc1ccccc1)C(=O)CN(c1ccc(F)cc1)S(=O)(=O)c1ccc2c(c1)OCCO2 returned mHtt clearance inactive.
`OCCN(CCO)CC(O)COCCC12CC3CC(CC(C3)C1)C2` (configuration not stated) gave mHtt clearance inactive.
O=C(Cc1cc(=O)[nH]c(=O)[nH]1)NCCN1CCOCC1 was read as M1 ag inactive, M1 antag inactive, mHtt clearance inactive and D1 mod inactive.
For CC1(C)Cc2nc(-c3ccccc3)n3cnnc3c2CO1 the results were M1 ag inactive, M1 antag inactive, D1 mod 9.5, D1 PAM confirm 13436, D1 no dopamine inactive and Isoprot counter 3524.
Screening COc1ccc(C(c2nnnn2Cc2cccs2)N2CCN(c3ccccc3F)CC2)cc1OC (configuration not stated) returned M1 ag inactive, M1 antag inactive, D1 mod 3.1, D1 PAM confirm inactive, D1 no dopamine inactive and Isoprot counter inactive.
For COc1ccc(-c2c3c(=O)n(C)c(=O)n(C)c3cn2C2CCCCC2)cc1 the results were M1 ag inactive, M1 antag inactive, D1 mod 7.7, D1 PAM confirm 15660, D1 no dopamine inactive and Isoprot counter 3796.
CCCn1c(=O)c2ccccc2n2c(SCCOc3ccccc3)nnc12 was read as M1 ag inactive, M1 antag inactive, D1 mod 4.7, D1 PAM confirm 10356 and Isoprot counter inactive.
CCc1nn(CCCC(=O)N2CCc3ccccc3C2)c(=O)c2cc3occc3n12 was read as M1 ag inactive, M1 antag inactive, D1 mod 2.9, D1 PAM confirm 10688, D1 no dopamine inactive and Isoprot counter inactive.
For COC(=O)c1ccccc1NC(=O)COc1ccc(S(=O)(=O)N2CCCC2)cc1C the results were M1 ag inactive, M1 antag inactive, mHtt clearance inactive, D1 mod 3.2, D1 PAM confirm 5776, D1 no dopamine inactive and Isoprot counter inactive.
`CCOC(=O)CSc1nc2sc3c(c2c(=O)n1CC)CC(C)(C)OC3` gave M1 ag inactive, M1 antag inactive, mHtt clearance inactive, D1 mod 5.9, D1 PAM confirm 8088, D1 no dopamine inactive and Isoprot counter 3620.
Screening N#CC1=C(N)SC2(CCCCC2)SC1c1ccccc1 (configuration not stated) returned M1 ag inactive, M1 antag inactive, D1 mod 3.2, D1 PAM confirm 6560 and Isoprot counter 2760.
`Cc1sc2nc(CN3CCN(S(=O)(=O)c4cccc5nonc45)CC3)[nH]c(=O)c2c1C` gave M1 ag inactive, M1 antag inactive, D1 mod 3.6, D1 PAM confirm 8576, D1 no dopamine inactive and Isoprot counter inactive.
Screening CCC(C)(C(=O)NC1CCCCC1)N(C(=O)C1CCC(=O)N1)c1ccc(C)cc1 (configuration not stated) returned M1 ag inactive, M1 antag inactive and D1 mod inactive.
Cc1cccc(C2CC(c3ccccc3)Nc3nc(N)nn32)c1 (configuration not stated) was read as M1 ag inactive, M1 antag inactive, mHtt clearance inactive, D1 mod 18, D1 PAM confirm 16344, D1 no dopamine inactive and Isoprot counter 4316.

Screening results from PubChem.
